# Data as given in article PMC5515408, “Sequence-specific DNA binding by MYC/MAX to low-affinity non-E-box motifs”.
# The full ranking holds about 4,500 sequences; the median of “log2 normalized fluorescence” is about -0.34, and the highest 2% start at about 3.3. Shown is part of a subset that was picked to be rich in the highest values.
# Molecular target: MAX:MAX (p21) (human, UniProt P61244-2 1-151)
# Assay: protein-binding microarray (anti-MAX antibody); PBM: 15 mM Tris-HCl pH 7.5, 100 mM KCl, 0.075% NP40, 7.5 mM beta-mercaptoethanol, 375 ng/ul BSA, 8 ng/ul poly(dA-dT):(dA-dT), 550 ng complex, 60 min, room tempe; high values mean tight binding
# Settings: protein: recombinant; tags: 6xHis; chain copies: 2; label: 3' end of printed strand (linker) attached to glass slide; dsDNA, one strand shown
# Outline: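 Binding is reported as log2 normalized fluorescence. Recombinant His-tagged human MYC:MAX or MAX:MAX dimers expressed in E. coli (550 ng) were incubated with a custom Agilent glass array for 60 min at room temperature in Tris-KCl buffer, pH 7.5, containing NP40, BSA and poly(dA-dT) competitor. The array carried ~5000 unique 12-nt sequences, each spotted in triplicate and made double-stranded by primer extension, and bound protein was detected with anti-MAX and secondary antibodies and scanned at 543 nm.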
# MAX:MAX (p21), sequence (P61244 other isoform, or with tags, fused parts or gaps): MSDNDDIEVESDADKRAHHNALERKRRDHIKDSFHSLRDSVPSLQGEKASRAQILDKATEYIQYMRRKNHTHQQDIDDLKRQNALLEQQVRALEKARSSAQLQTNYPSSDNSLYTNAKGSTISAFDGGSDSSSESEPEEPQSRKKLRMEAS
row,Sequence,binding signal
1,CCGGCGGACACGTGTGATTAATAGCTAAGATTACTATATCGACG,3.15 log2 normalized fluorescence
2,CCGGCTGACCCAACGTATTAATAGCTAAGATTACTATATCGACG,-0.297 log2 normalized fluorescence
3,CCGGCTGAATCCCAGTATTAATAGCTAAGATTACTATATCGACG,-0.681 log2 normalized fluorescence
4,CCGGCTCACACGTGTTATTAATAGCTAAGATTACTATATCGACG,3.29 log2 normalized fluorescence
5,CCGGCGGACGCGTGGTATTAATAGCTAAGATTACTATATCGACG,3.14 log2 normalized fluorescence
6,CCGGCTGAGGACTTGTATTAATAGCTAAGATTACTATATCGACG,-0.44 log2 normalized fluorescence
7,CCGGCTGCCATGTGGTTTTAATAGCTAAGATTACTATATCGACG,3.15 log2 normalized fluorescence
8,CCGGCTGACACGTGTGTTTAATAGCTAAGATTACTATATCGACG,3.37 log2 normalized fluorescence
9,CCGGCAGACACGTGGTCTTAATAGCTAAGATTACTATATCGACG,3.43 log2 normalized fluorescence
10,CCGGCTGATGTTTTGTATTAATAGCTAAGATTACTATATCGACG,-0.281 log2 normalized fluorescence
11,CCGGCATCCACGTGGTATTAATAGCTAAGATTACTATATCGACG,3.28 log2 normalized fluorescence
12,CCGGCCGACCCGTGGTTTTAATAGCTAAGATTACTATATCGACG,2.34 log2 normalized fluorescence
13,CCGGCTAGCACGTGGTATTAATAGCTAAGATTACTATATCGACG,3.44 log2 normalized fluorescence
14,CCGGCTGACACGTGTTCTTAATAGCTAAGATTACTATATCGACG,3.35 log2 normalized fluorescence
15,CCGGCTCACACGTCGTATTAATAGCTAAGATTACTATATCGACG,2.63 log2 normalized fluorescence
16,CCGGCTGACCACAAGTATTAATAGCTAAGATTACTATATCGACG,1.12 log2 normalized fluorescence
17,CCGGCCTACACGTGGTATTAATAGCTAAGATTACTATATCGACG,3.31 log2 normalized fluorescence
18,CCGGCACACACGTGGTATTAATAGCTAAGATTACTATATCGACG,3.32 log2 normalized fluorescence
19,CCGGCTTACACGTGTTATTAATAGCTAAGATTACTATATCGACG,3.4 log2 normalized fluorescence
20,CCGGCTGAAGCCCGGTATTAATAGCTAAGATTACTATATCGACG,-0.644 log2 normalized fluorescence
21,CCGGCTCCGACGTGGTATTAATAGCTAAGATTACTATATCGACG,2.2 log2 normalized fluorescence
22,CCGGCTGACCGCGCGTATTAATAGCTAAGATTACTATATCGACG,1.24 log2 normalized fluorescence
23,CCGGCTGACACGTTTAATTAATAGCTAAGATTACTATATCGACG,2.59 log2 normalized fluorescence
24,CCGGCTGAGTTGAGGTATTAATAGCTAAGATTACTATATCGACG,-0.631 log2 normalized fluorescence
25,CCGGCCGACATGTGGTATTAATAGCTAAGATTACTATATCGACG,3.18 log2 normalized fluorescence

row,Sequence,binding signal
1,CCGGCTGACACGTTAGATTAATAGCTAAGATTACTATATCGACG,2.59 log2 normalized fluorescence
2,CCGGCTCACACCTCGTATTAATAGCTAAGATTACTATATCGACG,2.28 log2 normalized fluorescence
3,CCGGCTTCCACGTGGTATTAATAGCTAAGATTACTATATCGACG,3.13 log2 normalized fluorescence
4,CCGGCTGACATGTGGTTTTAATAGCTAAGATTACTATATCGACG,2.98 log2 normalized fluorescence
5,CCGGCTGAAACTTGGTATTAATAGCTAAGATTACTATATCGACG,-0.705 log2 normalized fluorescence
6,CCGGCTGACAACTTGTATTAATAGCTAAGATTACTATATCGACG,-0.311 log2 normalized fluorescence
7,CCGGCTGAACGCTGGTATTAATAGCTAAGATTACTATATCGACG,0.233 log2 normalized fluorescence
8,CCGGCTTACACGTGGTATTAATAGCTAAGATTACTATATCGACG,3.3 log2 normalized fluorescence
9,CCGGCCCGCACGTGGTATTAATAGCTAAGATTACTATATCGACG,3.03 log2 normalized fluorescence
10,CCGGCTGAGGTCTTGTATTAATAGCTAAGATTACTATATCGACG,-0.72 log2 normalized fluorescence
11,CCGGCTGACGCCGTGTATTAATAGCTAAGATTACTATATCGACG,0.693 log2 normalized fluorescence
12,CCGGCTGAGACTCCGTATTAATAGCTAAGATTACTATATCGACG,-0.692 log2 normalized fluorescence
13,CCGGCTGAGTCGAGGTATTAATAGCTAAGATTACTATATCGACG,-0.576 log2 normalized fluorescence
14,CCGGCTGACACGTGAGCTTAATAGCTAAGATTACTATATCGACG,3.09 log2 normalized fluorescence
15,CCGGCTGACACGTATCATTAATAGCTAAGATTACTATATCGACG,1.42 log2 normalized fluorescence
16,CCGGCTATCACGTGGTATTAATAGCTAAGATTACTATATCGACG,3.15 log2 normalized fluorescence
17,CCGGCTGAATGGGCGTATTAATAGCTAAGATTACTATATCGACG,0.274 log2 normalized fluorescence
18,CCGGCTACGACGTGGTATTAATAGCTAAGATTACTATATCGACG,2.57 log2 normalized fluorescence
19,CCGGCTAACACGCGGTCTTAATAGCTAAGATTACTATATCGACG,3.15 log2 normalized fluorescence
20,CCGGCTGACACGTGGTCTTAATAGCTAAGATTACTATATCGACG,3.21 log2 normalized fluorescence
21,CCGGCTAACACGCGGTATTAATAGCTAAGATTACTATATCGACG,3.35 log2 normalized fluorescence
22,CCGGCTGATGCTGAGTATTAATAGCTAAGATTACTATATCGACG,0.00915 log2 normalized fluorescence
23,CCGGCTGATGGGTAGTATTAATAGCTAAGATTACTATATCGACG,-0.121 log2 normalized fluorescence
24,CCGGCTCGCACGTGGTATTAATAGCTAAGATTACTATATCGACG,3.41 log2 normalized fluorescence
25,CCGGCTGATCACGTGTATTAATAGCTAAGATTACTATATCGACG,3.48 log2 normalized fluorescence

row,Sequence,binding signal
1,CCGGCTGACTGTACGTATTAATAGCTAAGATTACTATATCGACG,-0.112 log2 normalized fluorescence
2,CCGGCAAGCACGTGGTATTAATAGCTAAGATTACTATATCGACG,3.27 log2 normalized fluorescence
3,CCGGCGCAAACGTGGTATTAATAGCTAAGATTACTATATCGACG,2.98 log2 normalized fluorescence
4,CCGGCTGACTCGCTGTATTAATAGCTAAGATTACTATATCGACG,0.114 log2 normalized fluorescence
5,CCGGCTGAACGTACGTATTAATAGCTAAGATTACTATATCGACG,-0.307 log2 normalized fluorescence
6,CCGGCTGACACGTGTGGTTAATAGCTAAGATTACTATATCGACG,3.39 log2 normalized fluorescence
7,CCGGCATACACTTGGTATTAATAGCTAAGATTACTATATCGACG,1.54 log2 normalized fluorescence
8,CCGGCTGACACGTGCTCTTAATAGCTAAGATTACTATATCGACG,3.24 log2 normalized fluorescence
9,CCGGCTGACACGTAACATTAATAGCTAAGATTACTATATCGACG,1.37 log2 normalized fluorescence
10,CCGGCTGACGCCTAGTATTAATAGCTAAGATTACTATATCGACG,-0.368 log2 normalized fluorescence
11,CCGGCTGACACGTGTACTTAATAGCTAAGATTACTATATCGACG,3.15 log2 normalized fluorescence
12,CCGGCCGACACCTGTTATTAATAGCTAAGATTACTATATCGACG,2.63 log2 normalized fluorescence
13,CCGGCTGACACGTGAAGTTAATAGCTAAGATTACTATATCGACG,3.15 log2 normalized fluorescence
14,CCGGCTGACTCAAGGTATTAATAGCTAAGATTACTATATCGACG,0.208 log2 normalized fluorescence
15,CCGGCTGCCTCGTGGTATTAATAGCTAAGATTACTATATCGACG,3.36 log2 normalized fluorescence
16,CCGGCTGACACGTGTAGTTAATAGCTAAGATTACTATATCGACG,3.17 log2 normalized fluorescence
17,CCGGCTGACGTATCGTATTAATAGCTAAGATTACTATATCGACG,-0.167 log2 normalized fluorescence
18,CCGGCATACACGTGGTATTAATAGCTAAGATTACTATATCGACG,3.25 log2 normalized fluorescence
19,CCGGCTGAACCGGCGTATTAATAGCTAAGATTACTATATCGACG,-0.299 log2 normalized fluorescence
20,CCGGCGCACACGTGCTATTAATAGCTAAGATTACTATATCGACG,3.04 log2 normalized fluorescence
21,CCGGCTGATACCTGGTGTTAATAGCTAAGATTACTATATCGACG,-0.298 log2 normalized fluorescence
22,CCGGCTGACAAATCGTATTAATAGCTAAGATTACTATATCGACG,-0.658 log2 normalized fluorescence
23,CCGGCAGACACGTGATCTTAATAGCTAAGATTACTATATCGACG,3.05 log2 normalized fluorescence
24,CCGGCTGAGCAGGGGTATTAATAGCTAAGATTACTATATCGACG,0.451 log2 normalized fluorescence
25,CCGGCGCTCACGTGGTATTAATAGCTAAGATTACTATATCGACG,3.34 log2 normalized fluorescence
